Rows were chosen to be rich in hits. Some 2% of all compounds tested hit in one or more screens of this group.
GC-A act – GC-A (human) enzyme activation; HEK293 GC-A cells, cGMP TR-FRET, EC30 ANP; 0% at EC30 ANP, 100% saturating ANP; activation, % at 10 µM; 0.14% of 370,000 active; AID 1671463; in the data active = activation above about 40%
ADAM10 inh – inhibitors of human ADAM10 | inhibition, % at 7 µM | recombinant ADAM10, EDANS/DABCYL FRET peptide cleavage, 3 h | 0.62% of 370,000 active | O14672;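 active = inhibition above a per-campaign cutoff equal to the mean of compounds falling between control-based bounds plus 3 SD, cut at about 20% in these data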
GC-B act – GC-B (human) receptor activation. P20594. HEK293-GC-B cells, CNP EC30, cGMP TR-FRET; 0% at EC30 CNP, 100% saturating CNP. activation, % at 10 µM. 0.11% of 370,000 active;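 active = activation at 10 µM reaching about 35% in either raw or pattern-adjusted values, limit read from the data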
ADAM17 inh – inhibits human ADAM17. P78536. recombinant ADAM17, EDANS/DABCYL FRET peptide cleavage. inhibition, % at 6.95 µM. 0.83% of 370,000 active;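 active = inhibition above the mean of compounds lying between control limits plus 3 SD, set per campaign, cut at about 8.5% in these data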
FAS-TE inh – blocks the thioesterase domain of human fatty acid synthase; P49327; recombinant FAS-TE, OMFH fluorogenic substrate, fluorescence endpoint; inhibition, % at 15 µM; AID 602261; 0.67% of 360,000 active;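 active = compounds whose normalised, plate-corrected inhibition of enzyme fluorescence in the single-dose primary screen is 50% or more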
Target sequence (P49327 whole entry, looked up, the tested form may be a part): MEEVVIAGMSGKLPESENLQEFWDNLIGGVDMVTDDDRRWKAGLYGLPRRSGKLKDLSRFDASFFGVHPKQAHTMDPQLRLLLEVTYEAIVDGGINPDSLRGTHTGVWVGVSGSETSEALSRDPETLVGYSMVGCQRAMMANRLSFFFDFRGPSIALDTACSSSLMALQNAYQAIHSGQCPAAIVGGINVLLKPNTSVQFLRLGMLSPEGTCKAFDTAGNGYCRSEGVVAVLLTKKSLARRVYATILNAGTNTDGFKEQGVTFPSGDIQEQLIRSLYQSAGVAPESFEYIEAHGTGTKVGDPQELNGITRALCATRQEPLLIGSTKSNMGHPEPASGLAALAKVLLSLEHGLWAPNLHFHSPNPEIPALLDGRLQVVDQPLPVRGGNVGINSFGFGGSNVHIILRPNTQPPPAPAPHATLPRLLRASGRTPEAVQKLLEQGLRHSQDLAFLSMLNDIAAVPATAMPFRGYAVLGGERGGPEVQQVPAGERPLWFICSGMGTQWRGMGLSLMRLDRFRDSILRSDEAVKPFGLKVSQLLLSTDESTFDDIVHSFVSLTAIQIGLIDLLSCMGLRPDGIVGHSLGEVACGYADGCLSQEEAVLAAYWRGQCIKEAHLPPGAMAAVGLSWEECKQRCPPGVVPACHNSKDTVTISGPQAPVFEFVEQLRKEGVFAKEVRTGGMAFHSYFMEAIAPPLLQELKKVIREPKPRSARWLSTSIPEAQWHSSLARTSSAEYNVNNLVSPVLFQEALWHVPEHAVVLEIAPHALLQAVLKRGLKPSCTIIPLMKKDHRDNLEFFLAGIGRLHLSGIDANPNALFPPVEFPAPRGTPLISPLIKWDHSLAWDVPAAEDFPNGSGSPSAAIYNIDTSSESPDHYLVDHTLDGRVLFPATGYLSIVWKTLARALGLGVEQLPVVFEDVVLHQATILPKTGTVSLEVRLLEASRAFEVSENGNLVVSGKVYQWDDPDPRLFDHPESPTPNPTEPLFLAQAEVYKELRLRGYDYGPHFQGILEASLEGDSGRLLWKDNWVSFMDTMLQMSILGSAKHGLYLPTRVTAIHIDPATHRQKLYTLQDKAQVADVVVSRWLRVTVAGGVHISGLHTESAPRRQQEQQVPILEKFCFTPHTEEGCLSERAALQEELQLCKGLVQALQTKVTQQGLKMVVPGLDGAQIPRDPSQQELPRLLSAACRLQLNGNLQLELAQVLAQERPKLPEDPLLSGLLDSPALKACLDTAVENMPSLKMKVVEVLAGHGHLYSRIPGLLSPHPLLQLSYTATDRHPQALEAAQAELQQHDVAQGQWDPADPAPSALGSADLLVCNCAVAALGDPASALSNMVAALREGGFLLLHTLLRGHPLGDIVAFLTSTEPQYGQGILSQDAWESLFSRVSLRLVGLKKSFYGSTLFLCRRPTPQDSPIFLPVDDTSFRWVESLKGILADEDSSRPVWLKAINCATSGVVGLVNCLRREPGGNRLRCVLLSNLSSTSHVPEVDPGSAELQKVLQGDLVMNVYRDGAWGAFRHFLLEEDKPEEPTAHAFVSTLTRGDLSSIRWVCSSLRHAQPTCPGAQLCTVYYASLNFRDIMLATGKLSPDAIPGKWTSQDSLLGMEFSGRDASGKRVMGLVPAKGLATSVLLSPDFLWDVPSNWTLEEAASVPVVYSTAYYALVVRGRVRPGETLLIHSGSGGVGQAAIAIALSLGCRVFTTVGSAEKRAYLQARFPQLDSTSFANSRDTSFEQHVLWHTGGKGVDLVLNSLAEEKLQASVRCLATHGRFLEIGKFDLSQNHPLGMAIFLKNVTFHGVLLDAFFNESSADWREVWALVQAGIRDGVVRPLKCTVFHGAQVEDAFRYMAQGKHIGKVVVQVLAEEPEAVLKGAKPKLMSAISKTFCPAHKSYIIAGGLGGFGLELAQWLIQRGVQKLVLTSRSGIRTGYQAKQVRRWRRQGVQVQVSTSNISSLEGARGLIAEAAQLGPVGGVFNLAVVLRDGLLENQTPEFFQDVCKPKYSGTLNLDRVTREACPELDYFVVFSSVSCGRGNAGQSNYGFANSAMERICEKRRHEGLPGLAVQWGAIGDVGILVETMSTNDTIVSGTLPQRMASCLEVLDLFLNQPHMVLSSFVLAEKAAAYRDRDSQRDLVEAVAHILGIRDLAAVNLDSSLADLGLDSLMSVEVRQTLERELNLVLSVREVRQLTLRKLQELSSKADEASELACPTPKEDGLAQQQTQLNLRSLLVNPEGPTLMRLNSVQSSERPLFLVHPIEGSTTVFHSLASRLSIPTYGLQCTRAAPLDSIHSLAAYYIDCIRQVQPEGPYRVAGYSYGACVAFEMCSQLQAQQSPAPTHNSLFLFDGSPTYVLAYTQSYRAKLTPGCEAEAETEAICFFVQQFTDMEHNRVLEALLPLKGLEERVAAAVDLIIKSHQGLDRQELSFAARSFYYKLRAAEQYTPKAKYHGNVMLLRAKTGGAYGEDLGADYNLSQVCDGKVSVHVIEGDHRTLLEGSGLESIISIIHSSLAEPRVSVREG
FAS-TE conf – confirmation of human fatty acid synthase thioesterase inhibitors. shares compounds with FAS-TE inh. recombinant FAS-TE, OMFH fluorogenic substrate, fluorescence. inhibition, % at 15 µM. 45% of 2,300 active;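 active = compounds inhibiting the enzyme by at least 50% at 15 µM in any one of the replicates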
Numbers stand for hits; 0 = inactive; - = not tested or not shown.

SMILES | GC-A act | ADAM10 inh | GC-B act | ADAM17 inh | FAS-TE inh | FAS-TE conf
Cn1c(SCc2c(Cl)cccc2Cl)nc(C(F)(F)F)cc1=O | 0 | 0 | 0 | 0 | 52 | 0
COc1ccccc1NC(=O)C(=O)N/N=C(\C)CC(=O)Nc1ccc(OCc2ccccc2)cc1 | 0 | 0 | 0 | 0 | 0 | -
CCn1c(SCC(=O)NN=Cc2cccc(OCc3ccccc3)c2)nnc1-c1ccc(OC)c(OC)c1 | 0 | 0 | 0 | 0 | - | -
C=CCn1c(=N)c(S(=O)(=O)c2ccc(C)c(C)c2)cc2c(=O)n3ccccc3nc21 | 0 | 0 | 0 | 0 | 54 | 0
CC(C)=CCC/C(C)=C/CNCC(=O)N1c2ccccc2[C@]2(c3ccccc3)C[C@@H]3C(=O)N(C/C=C(\C)CCC=C(C)C)CC(=O)N3[C@H]12 | 0 | 0 | 0 | 0 | - | -
CCCn1c(=S)[nH]c2cc(C(=O)N3CCN(c4ccc(F)cc4)CC3)ccc2c1=O | 0 | 0 | 0 | 0 | 55 | 0
O=C(C[C@@H]1C[C@@H]2c3cc(NC(=O)c4ccc5c(c4)OCO5)ccc3O[C@@H]2[C@@H](CO)O1)NCc1cccnc1 | 0 | 0 | 0 | 0 | - | -
O=C1OCCN1C(=O)[C@H]1[C@H](c2ccc(Cl)cc2)C(c2ccc(F)cc2)=NN1c1ccccc1 | 0 | 0 | 0 | 0 | 74 | 0
CC(=O)N1CCc2cc(S(=O)(=O)NCCC(=O)N(C)C3CCCCC3)ccc21 | 0 | 0 | 0 | 0 | - | -
COc1ccc(CN(C(=O)c2oc3ccccc3c2C)C2CCS(=O)(=O)C2)cc1OC (centres undefined) | 0 | 0 | 0 | 0 | 0 | -
COc1ccc(C2=NN(C(=O)c3ccc(Cl)c([N+](=O)[O-])c3)C(c3ccccc3)C2)cc1 (centres undefined) | 0 | 0 | 0 | 0 | 56 | 0
O=C(CN1CCN(c2cccc(Cl)c2)CC1)Nc1ccc([N+](=O)[O-])cc1C(=O)Nc1ccccc1F | 0 | 0 | 0 | 0 | 60 | 0
O=S(=O)(NCc1ccccc1)c1cc(Br)ccc1Br | 0 | 0 | 0 | 0 | - | -
Cn1c(NCC2CCCO2)nc2c1c(=O)n(Cc1ccccc1)c(=O)n2C (centres undefined) | 0 | 0 | 0 | 0 | 0 | -
O=C(CSc1nnc(-c2ccccc2)n1-c1ccc(Cl)cc1)c1ccccc1Br | 0 | 0 | 0 | 0 | - | -
O=C(Nc1ccc(F)cc1)OCc1cn(Cc2ccc(C(F)(F)F)cc2)nn1 | 0 | 0 | 0 | 0 | - | -
CCCCOCCCNC(=O)C[C@@H]1C(=O)N(Cc2ccc(OC)cc2)C2=CCN(C(=O)OC(C)(C)C)C[C@]21C(=O)OCC | 0 | 0 | 0 | 0 | - | -
O=C(/C=C/c1cc([N+](=O)[O-])ccc1OC(F)F)NCc1ccc(Cl)cc1 | 0 | 0 | 0 | 0 | 80 | 88
Cc1ccc(CN2C(=O)[C@@H]3Cc4c([nH]c5ccccc45)C(C)(C)N3C2=O)cc1 | 0 | 0 | 0 | 0 | 0 | -
O=C(NCC(c1ccccc1)c1ccccc1)[C@H](Cc1c[nH]c2ccccc12)NC1(C(=O)NC2CCCCC2)CCCCCC1 | 0 | 0 | 0 | 0 | - | -
Cc1cccc(NC(=S)N(Cc2cccs2)Cc2cc3cc(C)ccc3[nH]c2=O)c1 | 0 | 0 | 0 | 0 | 0 | -
O=C(c1ccc(Cl)cc1)[C@@H]1[C@@H]2C(=O)N(c3ccccc3)C(=O)[C@@H]2C2c3ccccc3C=NN21 (some centres undefined) | 0 | 0 | 0 | 0 | 52 | 0
COc1ccc2c(c1)OC[C@H]1[C@H]2N2C(=O)c3cc(OC)ccc3NC(=O)[C@@]2(C)[C@H]1c1ccccc1 | 0 | 0 | 0 | 0 | 95 | 54
O[C@H]1C[C@H](c2ccc(Cl)cc2)N(CC2CCCCC2)C[C@@H]1n1cc(C2CC2)nn1 | 0 | 0 | 0 | 0 | 58.7 | 55.9
Cc1cc(NC(=O)Cc2cn(Cc3ccccc3)c3ccccc23)ccc1Oc1cccnc1 | 0 | 0 | 0 | 0 | - | -
SMILES | GC-A act | ADAM10 inh | GC-B act | ADAM17 inh | FAS-TE inh | FAS-TE conf
Cc1cc2c(c(=O)n1Cc1cccnc1)C(Cc1ccccc1)C(C#N)=C(N)O2 (centres undefined) | 0 | 0 | 0 | 0 | 53 | 0
C=CCn1c(Cc2cccs2)nnc1SCC(=O)Nc1ccc2c(c1)OCO2 | 0 | 0 | 0 | 0 | - | -
CCOC(=O)[C@@H]1[C@H]2COc3ccc(Br)cc3[C@@H]2N2C(=O)N(c3cccc(Cl)c3)C(=O)[C@]12C | 0 | 0 | 0 | 0 | 0 | -
COc1ccc(C(=O)/C(C#N)=N/Nc2ccc([N+](=O)[O-])cc2)cc1 | 0 | 0 | 0 | 0 | 59 | 0
O=c1oc(-c2ccc(Cl)cc2[N+](=O)[O-])nc2ccccc12 | 0 | 0 | 0 | 0 | 62 | 0
O=C(CC1C[C@H](C(=O)N2CCOCC2)[C@@]2(CCC3CCCC3)c3[nH]c4ccccc4c3CCN2C1=O)NCCN1CCOCC1 (some centres undefined) | 0 | 0 | 0 | 0 | 76 | 87
O=C(Cn1c(=O)c2sccc2n(Cc2cccc([N+](=O)[O-])c2)c1=O)NCCc1ccccc1 | 0 | 0 | 0 | 0 | 57 | 63
Cc1cccn2c(=O)c(/C=C(\C#N)C(N)=O)c(N3CCN(Cc4ccc5c(c4)OCO5)CC3)nc12 | 0 | 0 | 0 | 0 | 56 | 69
O=C1OCCN1C(=O)[C@H]1[C@H](c2ccc(F)cc2)C(c2ccc(F)cc2)=NN1c1ccccc1 | 0 | 0 | 0 | 0 | 74 | 0
COc1cc(/C=C2\SC(=O)N(Cc3ccc(Cl)cc3)C2=O)cc([N+](=O)[O-])c1O | 0 | 0 | 0 | 0 | 72 | 0
CCC(C)NC(=O)CSc1nc2c(sc(=S)n2Cc2ccco2)c(=O)n1-c1ccccc1 (centres undefined) | 0 | 0 | 0 | 0 | 51 | 53
COC(=O)CC(=O)O[C@H]1C=C[C@@H](NC(=O)OC(C)(C)C)C1 | 0 | 0 | 0 | 0 | 0 | -
O=C(c1cccc(F)c1)N(Cc1ccccn1)CC1CCCO1 (centres undefined) | 0 | 0 | 0 | 0 | - | -
O=C1[C@@H]2[C@@H](CN3CN(c4ccccc4)N=C(c4ccccc4)[C@@]23c2ccccc2)C(=O)N1c1ccccc1 | 0 | 0 | 0 | 0 | 57 | 0
C=CCOC(=O)COc1ccc2c(C)c(CC)c(=O)oc2c1 | 0 | 0 | 0 | 0 | 70 | 73
C=CC[C@H](CC(=O)N[C@H](CO)Cc1ccccc1)C(=O)N[C@@H](COC(=O)[C@@H](CC=C)CC(=O)OC(C)(C)C)Cc1c[nH]c2ccccc12 | 0 | 0 | 0 | 0 | 0 | -
O=C(NCc1ccccc1Cl)O[C@H]1CC[C@@]23CCCN2C(=O)CCC[C@H]3C1 | 0 | 0 | 0 | 0 | - | -
O=C(Nc1nc2ccccc2s1)c1ccc([N+](=O)[O-])o1 | 0 | 0 | 0 | 0 | 0 | -
O=C(OCCN1CCCC12CCC(c1ccccc1)CC2)c1ccccc1 (centres undefined) | 0 | 0 | 0 | 0 | - | -
COc1ccc(Cn2ccc3ccc(-c4ccc5ccn(Cc6ccccc6)c5c4)cc32)cc1 | 0 | 0 | 0 | 0 | - | -
CCCN(CC1CC1)C(=O)c1oc(=O)c2ccccc2c1-c1ccc(C)cc1 | 0 | 0 | 0 | 0 | - | -
